Here are results for eight molecules from PubChem BioAssay (NCI).

Some test systems named below: RPMI-8226 leukemia; OVCAR-8 ovarian; OVCAR-5 ovarian; OVCAR-4 ovarian; SK-OV-3 ovarian; IGROV1 ovarian; OVCAR-3 ovarian; HS 578T breast; NCI/ADR-RES ovarian; T-47D breast; MDA-MB-435 melanoma; SW-620 colon; MCF7 breast; HCT-116 colon; HCC-2998 colon; KM12 colon; MDA-MB-468 breast; BT-549 breast; SR leukemia.
Common to all, as to assay: NCI-60 one-dose screen, 48 h (100 = growth as untreated, 0 = no growth, -100 = all killed)
Settings in all cases: 10 µM unless noted

The structures appear in SMILES notation. This is part of a sample that, as a whole, favours compounds with a hit. Of some 83,000 tested, about 20% had one in any assay.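 How to read the values: 0–100, growth inhibition (40 = 60% inhibited); 0, no net growth; -100 to 0, cell death (-40 = 40% of starting cells died; -100 = all dead).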 A number with no mark means an inactive call. The source made the active and inactive calls. How the source made its calls: active means growth percent below 10; inactive means the rest.

As for `N#Cc1c(NCc2ccccc2)n[nH]c1Nc1ccccc1`, the growth with RPMI-8226 leukemia was 37.3%; in the assay on OVCAR-8 ovarian it was 61.1%; in the assay on OVCAR-5 ovarian it was 84.4%; in the assay on OVCAR-4 ovarian, 52.9%; in the assay with SK-OV-3 ovarian, 68%; in the assay with IGROV1 ovarian, 89.6%. For the same molecule, the growth in the assay on OVCAR-3 ovarian is 66.8%; with HS 578T breast, 84.6%; with NCI/ADR-RES ovarian, 59.9%; with T-47D breast, 17.2%; in the assay with MDA-MB-435 melanoma, 56.6%; in the assay on SW-620 colon it was 62.7%. In addition, the growth in the assay with MCF7 breast is 41.6%; in the assay with HCT-116 colon, 33.1%; with HCC-2998 colon, 99.7%; in the assay with KM12 colon, 55.7%; in the assay with MDA-MB-468 breast, 59.8%.
With `COc1cc2c(c(OC)c1OC)C(=O)CC(c1cccc(NC(=O)c3cccc([N+](=O)[O-])c3)c1)O2` (stereo not drawn), the growth in the assay on RPMI-8226 leukemia is 8.29% (active); with OVCAR-8 ovarian it was 10.2%; in the assay on OVCAR-5 ovarian, 79.3%; in the assay with OVCAR-4 ovarian, 27.1%; in the assay on SK-OV-3 ovarian it was 64.2%; with IGROV1 ovarian it was 27%. Also, the growth in the assay on OVCAR-3 ovarian is 19.4%; with HS 578T breast, 25.1%; in the assay on NCI/ADR-RES ovarian, 14.5%; in the assay with T-47D breast, 18.6%; in the assay on BT-549 breast, -7.24% (active); in the assay on MDA-MB-435 melanoma, -16.8% (active). Besides, the growth with SW-620 colon was 34.9%; with MCF7 breast, 12.3%; in the assay on HCT-116 colon it was 16.4%; in the assay on HCC-2998 colon it was 76.4%; with KM12 colon it was 2.26% (active); in the assay with MDA-MB-468 breast, 8.62% (active).
As for `O=C(/C=C/c1ccc(O)c(O)c1)NC1CCOC1O` (stereo not drawn), the growth is 97.4% in the assay with RPMI-8226 leukemia; 95.7% in the assay with OVCAR-8 ovarian; 114% with OVCAR-5 ovarian; 108% in the assay on OVCAR-4 ovarian; 94.8% in the assay with SK-OV-3 ovarian; 111% in the assay with IGROV1 ovarian. Also, the growth is 103% with OVCAR-3 ovarian; 89.1% in the assay on HS 578T breast; 105% in the assay with NCI/ADR-RES ovarian; 92.8% in the assay with T-47D breast; 108% with BT-549 breast; 101% with MDA-MB-435 melanoma. The growth was 109% in the assay with SW-620 colon; 90.7% in the assay with MCF7 breast; 103% with HCT-116 colon; 99.2% with HCC-2998 colon; 102% in the assay on KM12 colon; 109% in the assay with MDA-MB-468 breast.
As for `COc1ccc(-c2ccnc(SCc3cc4cc(OC)ccc4[nH]c3=O)n2)cc1`, the growth in the assay on SR leukemia was 4.47% (active); with RPMI-8226 leukemia, 9.3% (active); with OVCAR-5 ovarian, 46.8%; with OVCAR-4 ovarian it was 43.3%; in the assay on SK-OV-3 ovarian, 45.2%; with IGROV1 ovarian, 33.3%. The growth is 18.3% with OVCAR-3 ovarian; -11.4% (active) in the assay on NCI/ADR-RES ovarian; 2.83% (active) in the assay on T-47D breast; -3.12% (active) in the assay with BT-549 breast; 1.18% (active) with MDA-MB-435 melanoma; 22.2% in the assay with SW-620 colon. For the same molecule, the growth in the assay on HCT-116 colon is 11%; with HCC-2998 colon, 35%; with KM12 colon, 24.2%.
`COc1ccc([C@H](C)Nc2nc(Cl)nc3ccccc23)cc1`: the growth with SR leukemia is 17.9%; in the assay on RPMI-8226 leukemia it was 23.6%; with OVCAR-5 ovarian it was 54.7%; in the assay on OVCAR-4 ovarian, 62.9%; in the assay with SK-OV-3 ovarian, 70.5%; with IGROV1 ovarian, 63.2%. The growth in the assay on OVCAR-3 ovarian was 78.7%; in the assay on NCI/ADR-RES ovarian it was 21.5%; in the assay with T-47D breast, 49.4%; in the assay on BT-549 breast, 60.3%; with MDA-MB-435 melanoma, 45.8%; in the assay with MCF7 breast, 28.8%. For the same molecule, the growth in the assay with HCT-116 colon was 20.9%; in the assay with HCC-2998 colon, 93.6%; with KM12 colon, 43%; with MDA-MB-468 breast, 15.1%.
On to `COc1cc(OC)c2c3nc4cc(C)c(C)cc4nc3n(CCN(C)C)c2c1`, for which the growth in the assay with SR leukemia was 0.994% (active); with OVCAR-8 ovarian it was -0.293% (active); with OVCAR-5 ovarian, 73.1%; with OVCAR-4 ovarian it was 63.3%; in the assay on SK-OV-3 ovarian it was 103%; in the assay with IGROV1 ovarian, 55.5%. Also, the growth is 97.7% with OVCAR-3 ovarian; 84.2% with HS 578T breast; 3.26% (active) in the assay with NCI/ADR-RES ovarian; 60.7% in the assay with T-47D breast; 78.9% in the assay on BT-549 breast; 87.8% in the assay with MDA-MB-435 melanoma. The growth is 35.3% in the assay on SW-620 colon; -17.2% (active) with MCF7 breast; 39.5% in the assay on HCT-116 colon; 77.1% with HCC-2998 colon; 84.7% in the assay on KM12 colon; 65.6% in the assay on MDA-MB-468 breast.
In the case of `O=C(Cn1c2c(sc1=O)[C@H]1[C@@H](O)[C@@H](O)[C@H](O)[C@@H]1CS2)N1CCOCC1`, the growth in the assay on SR leukemia was 99.6%; in the assay with OVCAR-8 ovarian, 108%; with OVCAR-5 ovarian it was 103%; in the assay on OVCAR-4 ovarian, 102%; in the assay with SK-OV-3 ovarian, 94.1%; with IGROV1 ovarian it was 105%. The growth was 105% with OVCAR-3 ovarian; 93.3% in the assay with HS 578T breast; 104% in the assay on NCI/ADR-RES ovarian; 93.6% in the assay on T-47D breast; 99.3% with BT-549 breast; 101% with MDA-MB-435 melanoma. Further, the growth is 107% with SW-620 colon; 98.4% in the assay with MCF7 breast; 110% in the assay on HCT-116 colon; 111% in the assay with HCC-2998 colon; 103% in the assay on KM12 colon; 105% in the assay on MDA-MB-468 breast.
Turning to `COc1cc2c(c(OC)c1OC)C(=O)CC(c1cccc(NC(=O)c3cc([N+](=O)[O-])ccc3Cl)c1)O2` (stereo not drawn), the growth with RPMI-8226 leukemia is 30.3%; with OVCAR-8 ovarian it was -11.6% (active); with OVCAR-5 ovarian it was 67.2%; with OVCAR-4 ovarian it was 57.2%; in the assay with SK-OV-3 ovarian, 57.1%; in the assay with IGROV1 ovarian, 12.5%. Besides, the growth in the assay with OVCAR-3 ovarian is 16%; in the assay with HS 578T breast, 15.1%; with NCI/ADR-RES ovarian, 15%; in the assay with T-47D breast, 23.6%; with BT-549 breast, -11% (active); with MDA-MB-435 melanoma, 28.5%. Moreover, the growth was -6.32% (active) in the assay with SW-620 colon; 11.7% in the assay with MCF7 breast; -66.1% (active) in the assay on HCT-116 colon; 33% in the assay with HCC-2998 colon; -54.7% (active) in the assay with KM12 colon; -13.7% (active) in the assay with MDA-MB-468 breast.
